PubChem BioAssay
Activity calls are given as the source filed them.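 The calls were made as follows, unless noted: active = visual image review flags a hit and inhibition of aggregation exceeds 20%; inconclusive = visual hit but inhibition at or below 20%; inactive = no hit on visual image review.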

How the values were obtained:
[1] = inhibitors of TNFa-induced NFkB p65 translocation, primary screen, imaging, HUVEC, MLSMR starter and 10KST1 sets (AID 438;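 active = inhibition above 20% together with a positive visual image hit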;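 also: compound added about 3h40 before a 20 min TNFalpha stimulation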;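 as to inhibition: signal is the nuclear over cytoplasmic p65 intensity ratio per well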); conditions: HUVEC TNFa-induced p65 nuclear translocation; cell count: measured here: nuclei count (cytotoxicity indicator), at 2.08 µM; inhibition: at 2 µM, stronger effect = higher value, 0% TNFa-plus-vehicle, 100% no-TNFa wells
[2] = reduction of polyQ htt aggregates in cells – imaging, exon1htt(103Q)mCFP cells, high-content imaging, primary screen (AID 483); conditions: exon1htt(103Q)mCFP cell line, aggregate imaging, at 2 µM; inhibition of aggregation: stronger effect = higher value; nuclei count: measured here: cell count, toxicity;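 also: compound exposure lasted 3 days before fixation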;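 as to nuclei count: percent of the per-plate median nuclei count of sample wells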
[3] = endothelial E-selectin expression blockers – imaging, HUVEC, immunofluorescence, MLSMR starter and 10KST1 sets, primary screen (AID 487;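 active = visually confirmed hit in the image check and inhibition above 20%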;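 as to inhibition: signal is fraction of cell area covered by stained E-selectin grains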;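 as to nuclei count: 100% = median nuclei count of all wells on the same plate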); conditions: HUVEC TNFalpha-induced E-selectin immunofluorescence imaging, at 2 µM; inhibition: stronger effect = higher value; nuclei count: measured here: cell number, toxicity
[4] = biological target: Voltage-gated potassium channel subunit beta-2 (Rattus norvegicus) (UniProt P62483); assay: inhibitors of rat Kvbeta2 reductase activity – biochemical, NADPH fluorescence, primary screen (AID 622;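 active = fluorescence slope higher than the sample average by over 3 SD, cut at about -0.22 in these data, passing the limit was not always enough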;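 also: slope of raw intensity against log time taken from 70 to 1610 s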); conditions: recombinant KvBeta, 4-cyanobenzaldehyde reduction, at 10 µM, stronger effect = higher value
Chain of Voltage-gated potassium channel subunit beta-2 (Rattus norvegicus) (P62483 whole entry, looked up): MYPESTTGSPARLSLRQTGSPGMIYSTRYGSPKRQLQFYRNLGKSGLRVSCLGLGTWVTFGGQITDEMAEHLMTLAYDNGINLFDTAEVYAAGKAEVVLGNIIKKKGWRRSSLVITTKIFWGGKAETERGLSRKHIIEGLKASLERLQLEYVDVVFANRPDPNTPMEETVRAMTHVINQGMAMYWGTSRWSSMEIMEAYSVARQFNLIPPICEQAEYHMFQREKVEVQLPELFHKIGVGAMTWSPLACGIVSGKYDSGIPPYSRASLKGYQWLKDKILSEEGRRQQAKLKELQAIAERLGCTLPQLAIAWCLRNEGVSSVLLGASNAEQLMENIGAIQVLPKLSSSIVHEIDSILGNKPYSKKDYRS

[5] = biological target: Voltage-gated potassium channel subunit beta-2 (Rattus norvegicus) (UniProt P62483); assay: enhancers of rat Kvbeta2 NADPH turnover – biochemical, NADPH fluorescence, primary screen (AID 623;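 active = NADPH fluorescence slope more negative than the mean of all samples by about 3 SD, 99.7% confidence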;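 also: fluorescence intensity change per second fitted from 20 to 320 s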); conditions: Recombinant KvBeta, NADPH fluorescence decrease slope, 10 min; at 10 µM; stronger effect = lower value
[6] = biological target: Alpha-2C adrenergic receptor (Homo sapiens) (UniProt P18825); assay: compounds altering alpha2C-coupled GIRK flux – cell-based, HEK293 alpha2C/GIRK1/2, thallium flux, primary screen (AID 624;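 active = fluorescence slope after compound addition differing from the mean of all screened samples at 99.7% confidence, in either direction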;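 also: slope of fluorescence ratio to pre-addition baseline per second over 15 to 24 s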); conditions: thallium flux BTC fluorescence, at 10 µM, actives lie on both sides
Chain of Alpha-2C adrenergic receptor (Homo sapiens) (P18825 whole entry, looked up): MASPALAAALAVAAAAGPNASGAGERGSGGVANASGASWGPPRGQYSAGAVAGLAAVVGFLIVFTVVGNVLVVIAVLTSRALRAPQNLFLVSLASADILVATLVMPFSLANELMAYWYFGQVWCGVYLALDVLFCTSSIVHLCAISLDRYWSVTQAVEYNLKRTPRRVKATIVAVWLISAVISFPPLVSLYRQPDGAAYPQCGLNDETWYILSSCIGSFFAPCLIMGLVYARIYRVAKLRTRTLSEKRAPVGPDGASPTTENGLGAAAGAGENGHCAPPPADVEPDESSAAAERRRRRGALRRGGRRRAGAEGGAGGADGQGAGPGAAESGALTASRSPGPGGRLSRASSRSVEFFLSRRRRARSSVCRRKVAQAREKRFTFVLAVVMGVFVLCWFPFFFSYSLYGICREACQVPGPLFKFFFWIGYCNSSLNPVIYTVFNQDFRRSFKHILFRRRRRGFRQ

[7] = blockers of RIG-like receptor reporter activation – cell-based, Sendai virus stimulus, luciferase, 10K MLSCN set, TLR/RLR signaling modifier project, primary screen (AID 602276;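 active = inhibition at or above 50% at 10 µM; inactive = inhibition below 50%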;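 also: firefly luciferase from ISG56 promoter only with Renilla not read in this screen; 0% = Sendai virus plus DMSO and 100% = medium plus DMSO without virus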); conditions: HEK293 RL24 IRF3 luciferase reporter, at 10 µM, stronger effect = higher value
[8] = TLR3 IRF3 reporter activation blockers – cell-based, poly I:C stimulus, luciferase, 10K MLSCN set, primary screen (AID 602277;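 active = inhibition of the reporter signal at or above 50%; inactive = inhibition below 50%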); conditions: HEK293-TLR3 RL24 IRF3 luciferase reporter, at 10 µM, stronger effect = higher value

CCOC(=O)CSc1nnc(Cn2c(=O)sc3ccccc32)n1C
cell count [1]: 475
inhibition [1]: -8.3% (inactive)
inhibition of aggregation [2]: 20.2% (inactive)
nuclei count [2]: 106%
inhibition [3]: -24.8% (inactive)
nuclei count [3]: 114%
fluorescence slope [4]: -0.576 (inactive)
NADPH fluorescence slope [5]: -4.8e-05 (inactive)
slope [6]: 0.00614 (inactive)
inhibition [7]: 8.16% (inactive)
inhibition [8]: 33.4% (inactive)

Cc1c(C(=O)OCC(C)(C)CN(C)C)oc2ccccc12
cell count [1]: 428
inhibition [1]: -3.3% (inactive)
inhibition of aggregation [2]: -15.2% (inactive)
nuclei count [2]: 107%
inhibition [3]: -39.5% (inactive)
nuclei count [3]: 118%
fluorescence slope [4]: -0.328 (inactive)
NADPH fluorescence slope [5]: 2.8e-05 (inactive)
slope [6]: 0.00529 (inactive)
inhibition [7]: -31.4% (inactive)
inhibition [8]: -27.6% (inactive)

COC(=O)c1c(NC(=O)CSc2nnnn2C)sc(C)c1C
cell count [1]: 446
inhibition [1]: -0.5% (inactive)
inhibition of aggregation [2]: -4.7% (inactive)
nuclei count [2]: 95.6%
inhibition [3]: 30.9% (inactive)
nuclei count [3]: 101%
fluorescence slope [4]: -0.374 (inactive)
NADPH fluorescence slope [5]: -3.1e-05 (inactive)
slope [6]: 0.00478 (inactive)
inhibition [7]: -19% (inactive)
inhibition [8]: -14.9% (inactive)

CCOC(=O)c1ccc(Oc2nc(SC)nc(N(C)C)n2)cc1
cell count [1]: 467
inhibition [1]: 5.5% (inactive)
inhibition of aggregation [2]: -5.2% (inactive)
nuclei count [2]: 110%
inhibition [3]: -308% (inactive)
nuclei count [3]: 133%
fluorescence slope [4]: -0.34 (inactive)
NADPH fluorescence slope [5]: 7.8e-06 (inactive)
slope [6]: 0.00652 (inactive)
inhibition [7]: 3.96% (inactive)
inhibition [8]: 4.44% (inactive)

COc1ccc(-n2c(=O)c3c4c(sc3n3c(C)nnc23)CCCC4)cc1
cell count [1]: 415
inhibition [1]: 3.3% (inactive)
inhibition of aggregation [2]: 4.3% (inactive)
nuclei count [2]: 100%
inhibition [3]: -7.4% (inactive)
nuclei count [3]: 116%
fluorescence slope [4]: -0.35 (inactive)
NADPH fluorescence slope [5]: -2.4e-05 (inactive)
slope [6]: 0.00664 (inactive)
inhibition [7]: 4.81% (inactive)
inhibition [8]: 19.4% (inactive)

O=C(NCCN1CCOCC1)NC1(C(F)(F)F)Oc2ccc(Cl)cc2O1 (centres undefined)
cell count [1]: 457
inhibition [1]: 16.3% (inactive)
inhibition of aggregation [2]: 11% (inactive)
nuclei count [2]: 96.4%
inhibition [3]: -51.7% (inactive)
nuclei count [3]: 118%
fluorescence slope [4]: -0.467 (inactive)
NADPH fluorescence slope [5]: -5.6e-05 (inactive)
slope [6]: 0.00481 (inactive)
inhibition [7]: 24.6% (inactive)
inhibition [8]: 37.9% (inactive)

CCn1c(=O)cc(OCC(=O)NC2CCCCC2)c2ccccc21
cell count [1]: 336
inhibition [1]: 22.2% (inactive)
inhibition of aggregation [2]: -2.9% (inactive)
nuclei count [2]: 110%
inhibition [3]: -15.3% (inactive)
nuclei count [3]: 113%
fluorescence slope [4]: -0.263 (inactive)
NADPH fluorescence slope [5]: 1.1e-05 (inactive)
slope [6]: 0.00609 (inactive)
inhibition [7]: 1.11% (inactive)
inhibition [8]: 23.9% (inactive)

CN(C1CCCCC1)S(=O)(=O)c1ccc(S(=O)(=O)N2CCN(CCC#N)CC2)cc1
cell count [1]: 698
inhibition [1]: 0% (inactive)
inhibition of aggregation [2]: 28.2% (inactive)
nuclei count [2]: 124%
inhibition [3]: -53.2% (inactive)
nuclei count [3]: 107%
fluorescence slope [4]: -0.527 (inactive)
NADPH fluorescence slope [5]: -3.3e-06 (inactive)
slope [6]: 0.00618 (inactive)
inhibition [7]: 3.23% (inactive)
inhibition [8]: 15.8% (inactive)

CC(C)CCn1c(NCCc2ccccc2)nc2c1c(=O)n(C)c(=O)n2C
cell count [1]: 753
inhibition [1]: -8% (inactive)
inhibition of aggregation [2]: 1.3% (inactive)
nuclei count [2]: 120%
inhibition [3]: -17.6% (inactive)
nuclei count [3]: 108%
fluorescence slope [4]: -0.409 (inactive)
NADPH fluorescence slope [5]: -7.3e-05 (inactive)
slope [6]: 0.00481 (inactive)
inhibition [7]: 9.59% (inactive)
inhibition [8]: 32.1% (inactive)

CCOc1ncccc1C(=O)Nc1ccc(Cl)cc1
cell count [1]: 861
inhibition [1]: -15% (inactive)
inhibition of aggregation [2]: -9.2% (inactive)
nuclei count [2]: 121%
inhibition [3]: -36.9% (inactive)
nuclei count [3]: 105%
fluorescence slope [4]: -0.44 (inactive)
NADPH fluorescence slope [5]: -3.2e-06 (inactive)
slope [6]: 0.0068 (inactive)
inhibition [7]: 10.1% (inactive)
inhibition [8]: 35.6% (inactive)

Cc1c(NC(=O)C(C)OC(=O)c2cc3c4ccccc4n(C)c3s2)c(=O)n(-c2ccccc2)n1C (centres undefined)
cell count [1]: 405
inhibition [1]: -1.3% (inactive)
inhibition of aggregation [2]: -35.1% (inactive)
nuclei count [2]: 67.6%
inhibition [3]: -1.3% (inactive)
nuclei count [3]: 107%
fluorescence slope [4]: -0.481 (inactive)
NADPH fluorescence slope [5]: -3.8e-06 (inactive)
slope [6]: 0.0038 (inactive)
inhibition [7]: 25.6% (inactive)
inhibition [8]: 34.4% (inactive)

COc1ccc(N2C(=O)CCC(C(=O)N3CCCCC3)C2c2ccc(OC)c(OC)c2)cc1 (centres undefined)
cell count [1]: 164
inhibition [1]: -1.9% (inactive)
inhibition of aggregation [2]: 21.6% (inactive)
nuclei count [2]: 96.5%
inhibition [3]: -17.5% (inactive)
nuclei count [3]: 97%
fluorescence slope [4]: -0.412 (inactive)
NADPH fluorescence slope [5]: 5.3e-05 (inactive)
slope [6]: 0.00625 (inactive)
inhibition [7]: 12.8% (inactive)
inhibition [8]: 21.7% (inactive)

COC(=O)c1c(N)sc(C(=O)N2CCOCC2)c1C
cell count [1]: 261
inhibition [1]: -5.1% (inactive)
inhibition of aggregation [2]: 3% (inactive)
nuclei count [2]: 82.3%
inhibition [3]: 60.2% (inactive)
nuclei count [3]: 32.3%
fluorescence slope [4]: -0.439 (inactive)
NADPH fluorescence slope [5]: -5.8e-06 (inactive)
slope [6]: 0.00581 (inactive)
inhibition [7]: -4.15% (inactive)
inhibition [8]: -5.07% (inactive)

Cc1ccc(NC(=O)CSc2nnc(-c3ccccn3)n2C)cc1
cell count [1]: 644
inhibition [1]: 14.4% (inactive)
inhibition of aggregation [2]: 6.7% (inactive)
nuclei count [2]: 92.4%
inhibition [3]: 0.6% (inactive)
nuclei count [3]: 111%
fluorescence slope [4]: -0.418 (inactive)
NADPH fluorescence slope [5]: -2.7e-05 (inactive)
slope [6]: 0.00462 (inactive)
inhibition [7]: 0.794% (inactive)
inhibition [8]: -5.25% (inactive)
